Reference: the supplement of paper PMC6555819

Key:
Test in all cases: PBM binding z-score (relative to random genomic background probes); higher = stronger binding; sequences stand for … in GC…GCGATTGACAGCGTAGAATGAAGG
[1] = system: FXR:RXRa (NR concentration 270 nM, RXRa partner concentration 90 nM)
Procedure, shortened: (§1)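 Binding z-scores were set against random background probes. The data came from custom Agilent 4×180K protein-binding microarrays carrying double-stranded probes with 34-nt variable regions, incubated 1 h with ligand-free nuclear receptor dimers. Partner-specific antibodies detected binding, and scanned fluorescence was regression-normalized.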

[2] = system: LXRa:RXRa (NR concentration 270 nM, RXRa partner concentration 90 nM)
Procedure, shortened: as §1

[3] = system: LXRa homodimer (NR concentration 270 nM)
Procedure, shortened: as §1

[4] = system: LXRb:RXRa (NR concentration 270 nM, RXRa partner concentration 90 nM)
Procedure, shortened: as §1

[5] = system: LXRb homodimer (NR concentration 270 nM)
Procedure, shortened: as §1

[6] = system: PPARa:RXRa (NR concentration 270 nM, RXRa partner concentration 90 nM)
Procedure, shortened: as §1

[7] = system: PPARg:RXRa (NR concentration 180 nM, RXRa partner concentration 90 nM)
Procedure, shortened: as §1

[8] = system: PPARg:RXRa 270nM:90nM, anti-RXR (NR concentration 270 nM, RXRa partner concentration 90 nM)
Procedure, shortened: as §1

[9] = system: PPARg:RXRa 30nM:10nM, anti-RXR (NR concentration 30 nM, RXRa partner concentration 10 nM)
Procedure, shortened: as §1

[10] = system: PPARg:RXRa 90nM:30nM, anti-RXR (NR concentration 90 nM, RXRa partner concentration 30 nM)
Procedure, shortened: as §1

[11] = system: PPARg:RXRa DBDmut IVT, anti-RXR (DBD mutation: RXRa K156A/R161A, NR concentration 270 nM, RXRa partner concentration 90 nM)
Procedure, shortened: as §1

[12] = system: PPARg:RXRa IVT, anti-PPARg (NR concentration 270 nM, RXRa partner concentration 90 nM)
Procedure, shortened: as §1

[13] = system: PPARg DBDmut:RXRa IVT, anti-PPARg (DBD mutation: PPARg1 K132A/R137A, NR concentration 270 nM, RXRa partner concentration 90 nM)
Procedure, shortened: as §1

[14] = system: PPARg DBDmut IVT, anti-PPARg (DBD mutation: PPARg1 K132A/R137A, NR concentration 270 nM)
Procedure, shortened: as §1

[15] = system: PPARg homodimer (NR concentration 180 nM)
Procedure, shortened: as §1

[16] = system: PXR:RXRa (NR concentration 270 nM, RXRa partner concentration 90 nM)
Procedure, shortened: as §1

[17] = system: PXR homodimer (NR concentration 270 nM)
Procedure, shortened: as §1

[18] = system: RARa:RXR (NR concentration 270 nM, RXRa partner concentration 90 nM)
Procedure, shortened: as §1

[19] = system: RARa homodimer (NR concentration 270 nM)
Procedure, shortened: as §1

[20] = system: RARb:RXRa (NR concentration 270 nM, RXRa partner concentration 90 nM)
Procedure, shortened: as §1

Sequence | PBM binding z-score [1] | PBM binding z-score [2] | PBM binding z-score [3] | PBM binding z-score [4] | PBM binding z-score [5] | PBM binding z-score [6] | PBM binding z-score [7] | PBM binding z-score [8] | PBM binding z-score [9] | PBM binding z-score [10] | PBM binding z-score [11] | PBM binding z-score [12] | PBM binding z-score [13] | PBM binding z-score [14] | PBM binding z-score [15] | PBM binding z-score [16] | PBM binding z-score [17] | PBM binding z-score [18] | PBM binding z-score [19] | PBM binding z-score [20]
ATCTCTGGGTAAGACTCAGTTCAGTGAAGAACGC | 0.0881 | 0.209 | 0.369 | 0.319 | 0.684 | 0.1 | 0.0592 | 0.276 | 0.108 | 0.0741 | 1.16 | 1.22 | 0.795 | 0.645 | 0.772 | 1.16 | 1.54 | 0.0495 | 0.661 | 0.293
TCATATAGGTAAAGGTGAAAGCCGAACGATATGA | 0.132 | 1.05 | -0.406 | 1.09 | -0.488 | 3.13 | 3.82 | 4.43 | 4.34 | 4.51 | 3.94 | 4.09 | 1.05 | 1.68 | 1.25 | 0.502 | -0.307 | 1.44 | -0.251 | 1.83
CCGACTGGGCCAAAAAGGTCATTGATGCCGATAA | 3.41 | 4.25 | 2.8 | 3.93 | -0.421 | 4.53 | 2.35 | 3.47 | 0.713 | 2.22 | 1.65 | 2.62 | -1.21 | -1.08 | 2.17 | 4.5 | 1.95 | 4.92 | 0.897 | 3.9
CCTAATGGGCCAAAAAGGTCATTGATGCCGATAA | 3.45 | 4.14 | 3.21 | 4.2 | 0.435 | 4.59 | 2.58 | 3.36 | 1.37 | 2.69 | 2.24 | 2.34 | -0.601 | -0.248 | 3.03 | 4.65 | 2.85 | 5.08 | 1.31 | 3.99
ATCTCTAGGTAAAGTTCAGTGATAGATCGATAGA | 1.49 | 1.95 | 1.88 | 1.14 | 1.34 | 2.39 | 3.59 | 4.16 | 2.3 | 3.88 | 2.28 | 2.44 | 1.4 | 1.48 | 1.9 | 1.92 | 1.96 | 1.35 | 1.69 | 2.71
CGAACTAGATCATTGACAGGACAGTGAATAGTAA | -0.0761 | -0.268 | 0.18 | -0.274 | -0.0892 | 0.0131 | 0.572 | -0.333 | 0.0975 | 0.113 | 1.8 | 0.856 | 0.569 | 0.266 | 0.538 | 0.285 | -0.0589 | 0.3 | 0.92 | 0.0179
ACCATTAGTTGAGACGAGGGCAACCGATAGGTTG | 0.428 | 0.177 | 3.5e-05 | 0.214 | -0.155 | 0.553 | 0.56 | -0.0707 | 0.0624 | -0.228 | 0.237 | 0.503 | 0.491 | -0.276 | 0.403 | 1.5 | 0.41 | 1.48 | -0.14 | 1.18
CCTCGGAGCACAACAGGAGGTCAGAGCTGCCAGA | 0.811 | 1.54 | 1.97 | 1.4 | -0.755 | 1.65 | 0.0996 | 0.038 | -0.859 | -0.308 | -0.234 | 0.244 | -0.72 | -1.62 | 1.23 | 1.56 | 0.0895 | 2.01 | 0.0401 | 1.74
GGAACGAGGGAATTCGAGTTGATAGCATGGCGAT | -0.4 | -0.535 | -0.72 | -0.978 | -1.16 | -0.557 | 0.44 | -0.504 | -0.356 | -0.529 | -0.111 | -0.244 | -0.28 | 0.0147 | -0.611 | -0.165 | -0.439 | -0.36 | -0.411 | -0.688
TCTCGGAGGACACGAAAGGTCCGAGCTCGACATC | 0.78 | 0.222 | -0.359 | -0.21 | -0.97 | 0.254 | 0.0516 | 0.627 | 1.98 | 1.28 | 1.48 | -0.219 | -0.586 | -0.37 | -0.226 | 0.0287 | -0.785 | 0.412 | -1.1 | 1.47
GCTTGTAGGTCAAGGTTAAGAAAGACTAAGCTAA | 5.3 | 4.01 | 0.371 | 3.16 | 0.186 | 5.37 | 9.1 | 7.63 | 6.21 | 7.79 | 7.82 | 8 | 2.05 | 1.01 | 1.99 | 2.52 | 0.226 | 3.43 | 1.18 | 4.32
ACAGACAGGTGAGTGTAGGTAACTCAGCTGGACG | 0.257 | -0.0272 | -0.446 | -0.538 | -0.878 | 0.215 | 0.458 | 0.248 | -0.279 | -0.0696 | 0.831 | 1.24 | -0.529 | -0.0544 | 0.128 | -0.121 | 0.0184 | 0.216 | 0.676 | 0.392
CCTATTAGTTGACCATCAGGGCAACCGAAGCTCG | 0.442 | 0.292 | 0.822 | 0.105 | 0.434 | 0.136 | 0.185 | 0.164 | -0.404 | 0.121 | 0.536 | 0.814 | 0.556 | 0.943 | 1.44 | 0.0854 | 0.589 | 0.0403 | 1.51 | 1.07
CCTACTGGGCCACGAAAGGTCATAGATTCAGTGA | 3.74 | 5.02 | 4.02 | 4.2 | 0.194 | 4.78 | 4.68 | 4.98 | 2.28 | 4.2 | 5.75 | 6.04 | 0.35 | 1.08 | 3.16 | 4.97 | 0.915 | 5.39 | 0.471 | 4.03
TGAATGAGGTTATAAGATCATGGAACGTTGCAAA | 1.6 | 1.52 | -0.175 | 1.37 | 0.0257 | 3.04 | 1.65 | 2.41 | 1.02 | 1.78 | 1.37 | 2 | 1.44 | 0.209 | -0.119 | 1.1 | -0.359 | 1.96 | -0.439 | 1.13
TCTGCTAGGTCAGTTGGTCAGCTATCGAGCTGCC | 0.915 | 0.538 | -0.72 | 0.193 | 0.35 | 1.26 | 0.224 | 1.72 | 1.21 | 1.45 | 2.46 | 3.27 | 0.301 | 0.371 | 0.0545 | 0.289 | -0.818 | 0.544 | -1.27 | 3.39
ATCTCTAGGTAACAAGTTCAGTGGAAGAGAGGAC | 0.589 | 0.744 | 0.58 | 0.666 | 0.823 | 1.47 | 1.7 | 1.79 | 0.967 | 1.71 | 3.2 | 3.02 | 0.956 | 1.34 | 1.43 | 1.66 | 1.48 | 1.15 | 1.39 | 1.8
GCTAGTTGGTCAGTAAAAGGTTACACACCGGTCG | 0.754 | 1.32 | 0.582 | 1.27 | -0.0752 | 1.85 | 0.972 | 2.31 | 0.546 | 1.46 | 0.66 | 1.05 | -0.658 | -0.197 | 1.27 | 1.42 | 0.164 | 1.98 | 0.524 | 2
